Experimental data as given in article PMC12820563, “FoxP3 forms a head-to-head dimer in vivo and stabilizes its multimerization on adjacent microsatellites”.
In all, about 16,000 sequences were measured (“rpm ratio (pull-down/input)”: median about 0.5, highest 2% from about 5.5 on). This excerpt belongs to a sample that is enriched for the highest values.

Each sequence was assayed against T1, MBP-FoxP3dN (Mus musculus, UniProt Q99JB6 188-423) (assay: PD-seq (MBP pull-down with sequencing); 20 mM Tris-HCl pH 7.5, 100 mM NaCl, 1.5 mM MgCl2, 0.4 uM protein, 0.1 uM dsDNA library, 30 min, room temperature, amylose pull-down; high values mean tight binding). Conditions: protein: recombinant; tags: His6-MBP; chain copies: 2; dsDNA, one strand shown.
T1 sequence: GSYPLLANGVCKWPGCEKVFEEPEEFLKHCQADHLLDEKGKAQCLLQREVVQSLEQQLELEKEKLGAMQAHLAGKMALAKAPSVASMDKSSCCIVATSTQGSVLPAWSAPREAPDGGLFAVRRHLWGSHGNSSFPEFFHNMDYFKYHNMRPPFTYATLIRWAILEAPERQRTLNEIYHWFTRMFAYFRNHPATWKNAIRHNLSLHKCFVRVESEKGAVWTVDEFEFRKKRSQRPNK
Procedure, shortened: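 The N-terminus-lacking fragment of mouse FoxP3 or FoxP1 carried a His6-MBP tag and was expressed in E. coli. At 0.4 µM it was incubated with 0.1 µM Klenow-filled degenerate double-stranded DNA library for 30 min at room temperature in Tris pH 7.5 buffer with NaCl and MgCl2, and complexes were caught on amylose resin, washed three times, released with proteinase K, PCR-barcoded and Illumina-sequenced. Binding is reads-per-million enrichment of pull-down over input with replicates pooled.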

Question: For “GATGATTGTTCTCCCAGCTGATGAATTATTCTGCTCGAGTAAACAAATTTTCCTAATCTTTCTGTTCAAGCGCCATCTAC”, which binding signal is on record?
Answer: 0.328 RPM ratio (pull-down/input)

Question: How did the binding signal turn out when “GATGATTGTTCTCCCAGCTGATGAATTTTTGGTGTCGAGTAAACAAATTTTCCTAATCTTTCTGTTCAAGCGCCATCTAC” was run?
Answer: 0.396 RPM ratio (pull-down/input)

Question: For “GATGATTGTTCTCCCAGCTGATGAATTGATTCGCTCGAGTAAACAAATTTTCCTAATCTTTCTGTTCAAGCGCCATCTAC”, which binding signal is on record?
Answer: 0.331 RPM ratio (pull-down/input)

Question: How did the binding signal turn out when “GATGATTGTTCTCCCAGCTGATGAATTACTTACATCGAGTAAACAAATTTTCCTAATCTTTCTGTTCAAGCGCCATCTAC” was run?
Answer: 0.574 RPM ratio (pull-down/input)

Question: “GATGATTGTTCTCCCAGCTGATGAATTTTGTTTCTCGAGTAAACAAATTTTCCTAATCTTTCTGTTCAAGCGCCATCTAC” was tested. Which binding signal did it give?
Answer: 5.54 RPM ratio (pull-down/input)

Question: With “GATGATTGTTCTCCCAGCTGATGAATTCTTTGTCTCGAGTAAACAAATTTTCCTAATCTTTCTGTTCAAGCGCCATCTAC” as the sequence, how does the binding signal read?
Answer: 0.413 RPM ratio (pull-down/input)

Question: For “GATGATTGTTCTCCCAGCTGATGAATTCCGCGCATCGAGTAAACAAATTTTCCTAATCTTTCTGTTCAAGCGCCATCTAC”, which binding signal is on record?
Answer: 1.39 RPM ratio (pull-down/input)

Question: For “GATGATTGTTCTCCCAGCTGATGAATTATGTATCTCGAGTAAACAAATTTTCCTAATCTTTCTGTTCAAGCGCCATCTAC”, which binding signal is on record?
Answer: 5.75 RPM ratio (pull-down/input)

Question: How did the binding signal turn out when “GATGATTGTTCTCCCAGCTGATGAATTTAGCGCCTCGAGTAAACAAATTTTCCTAATCTTTCTGTTCAAGCGCCATCTAC” was run?
Answer: 1.56 RPM ratio (pull-down/input)

Question: With “GATGATTGTTCTCCCAGCTGATGAATTCACTAAATCGAGTAAACAAATTTTCCTAATCTTTCTGTTCAAGCGCCATCTAC” as the sequence, how does the binding signal read?
Answer: 0.211 RPM ratio (pull-down/input)

Question: Which binding signal does the source give for “GATGATTGTTCTCCCAGCTGATGAATTGTTTTCCTCGAGTAAACAAATTTTCCTAATCTTTCTGTTCAAGCGCCATCTAC” here?
Answer: 4.78 RPM ratio (pull-down/input)

Question: How did the binding signal turn out when “GATGATTGTTCTCCCAGCTGATGAATTAAGTAGCTCGAGTAAACAAATTTTCCTAATCTTTCTGTTCAAGCGCCATCTAC” was run?
Answer: 0.874 RPM ratio (pull-down/input)

Question: How did the binding signal turn out when “GATGATTGTTCTCCCAGCTGATGAATTAAACCTTTCGAGTAAACAAATTTTCCTAATCTTTCTGTTCAAGCGCCATCTAC” was run?
Answer: 0.318 RPM ratio (pull-down/input)

Question: How did the binding signal turn out when “GATGATTGTTCTCCCAGCTGATGAATTTGATGAGTCGAGTAAACAAATTTTCCTAATCTTTCTGTTCAAGCGCCATCTAC” was run?
Answer: 0.974 RPM ratio (pull-down/input)

Question: With “GATGATTGTTCTCCCAGCTGATGAATTCTCCCACTCGAGTAAACAAATTTTCCTAATCTTTCTGTTCAAGCGCCATCTAC” as the sequence, how does the binding signal read?
Answer: 0.246 RPM ratio (pull-down/input)

Question: How did the binding signal turn out when “GATGATTGTTCTCCCAGCTGATGAATTCTTAAGTTCGAGTAAACAAATTTTCCTAATCTTTCTGTTCAAGCGCCATCTAC” was run?
Answer: 0.237 RPM ratio (pull-down/input)

Question: “GATGATTGTTCTCCCAGCTGATGAATTACAAGCTTCGAGTAAACAAATTTTCCTAATCTTTCTGTTCAAGCGCCATCTAC” was tested. Which binding signal did it give?
Answer: 0.518 RPM ratio (pull-down/input)

Question: With “GATGATTGTTCTCCCAGCTGATGAATTCTGTTTATCGAGTAAACAAATTTTCCTAATCTTTCTGTTCAAGCGCCATCTAC” as the sequence, how does the binding signal read?
Answer: 7.92 RPM ratio (pull-down/input)

Question: For “GATGATTGTTCTCCCAGCTGATGAATTTTTTGCCTCGAGTAAACAAATTTTCCTAATCTTTCTGTTCAAGCGCCATCTAC”, which binding signal is on record?
Answer: 0.432 RPM ratio (pull-down/input)

Question: How did the binding signal turn out when “GATGATTGTTCTCCCAGCTGATGAATTACCGCATTCGAGTAAACAAATTTTCCTAATCTTTCTGTTCAAGCGCCATCTAC” was run?
Answer: 5.89 RPM ratio (pull-down/input)

Question: “GATGATTGTTCTCCCAGCTGATGAATTGCTTGGGTCGAGTAAACAAATTTTCCTAATCTTTCTGTTCAAGCGCCATCTAC” was tested. Which binding signal did it give?
Answer: 0.775 RPM ratio (pull-down/input)

Question: With “GATGATTGTTCTCCCAGCTGATGAATTCGTGTATTCGAGTAAACAAATTTTCCTAATCTTTCTGTTCAAGCGCCATCTAC” as the sequence, how does the binding signal read?
Answer: 2.95 RPM ratio (pull-down/input)

Question: Which binding signal does the source give for “GATGATTGTTCTCCCAGCTGATGAATTTGCCTCTTCGAGTAAACAAATTTTCCTAATCTTTCTGTTCAAGCGCCATCTAC” here?
Answer: 2.52 RPM ratio (pull-down/input)

Question: With “GATGATTGTTCTCCCAGCTGATGAATTTGTCTTCTCGAGTAAACAAATTTTCCTAATCTTTCTGTTCAAGCGCCATCTAC” as the sequence, how does the binding signal read?
Answer: 4.22 RPM ratio (pull-down/input)

Question: For “GATGATTGTTCTCCCAGCTGATGAATTTATGCAATCGAGTAAACAAATTTTCCTAATCTTTCTGTTCAAGCGCCATCTAC”, which binding signal is on record?
Answer: 4.25 RPM ratio (pull-down/input)

Question: For “GATGATTGTTCTCCCAGCTGATGAATTTTGCGGATCGAGTAAACAAATTTTCCTAATCTTTCTGTTCAAGCGCCATCTAC”, which binding signal is on record?
Answer: 0.597 RPM ratio (pull-down/input)

Question: How did the binding signal turn out when “GATGATTGTTCTCCCAGCTGATGAATTTGGGTTGTCGAGTAAACAAATTTTCCTAATCTTTCTGTTCAAGCGCCATCTAC” was run?
Answer: 1.1 RPM ratio (pull-down/input)

Question: Which binding signal does the source give for “GATGATTGTTCTCCCAGCTGATGAATTCTGCAATTCGAGTAAACAAATTTTCCTAATCTTTCTGTTCAAGCGCCATCTAC” here?
Answer: 4.83 RPM ratio (pull-down/input)

Question: “GATGATTGTTCTCCCAGCTGATGAATTAGCCGGCTCGAGTAAACAAATTTTCCTAATCTTTCTGTTCAAGCGCCATCTAC” was tested. Which binding signal did it give?
Answer: 0.203 RPM ratio (pull-down/input)

Question: “GATGATTGTTCTCCCAGCTGATGAATTCGTGTTGTCGAGTAAACAAATTTTCCTAATCTTTCTGTTCAAGCGCCATCTAC” was tested. Which binding signal did it give?
Answer: 2.75 RPM ratio (pull-down/input)

Question: For “GATGATTGTTCTCCCAGCTGATGAATTGCTTATTTCGAGTAAACAAATTTTCCTAATCTTTCTGTTCAAGCGCCATCTAC”, which binding signal is on record?
Answer: 2.46 RPM ratio (pull-down/input)

Question: For “GATGATTGTTCTCCCAGCTGATGAATTCTTGTCATCGAGTAAACAAATTTTCCTAATCTTTCTGTTCAAGCGCCATCTAC”, which binding signal is on record?
Answer: 0.625 RPM ratio (pull-down/input)

Question: “GATGATTGTTCTCCCAGCTGATGAATTCCTCGCATCGAGTAAACAAATTTTCCTAATCTTTCTGTTCAAGCGCCATCTAC” was tested. Which binding signal did it give?
Answer: 0.768 RPM ratio (pull-down/input)

Question: Which binding signal does the source give for “GATGATTGTTCTCCCAGCTGATGAATTGGTACGCTCGAGTAAACAAATTTTCCTAATCTTTCTGTTCAAGCGCCATCTAC” here?
Answer: 0.466 RPM ratio (pull-down/input)

Question: Which binding signal does the source give for “GATGATTGTTCTCCCAGCTGATGAATTGGTGGCTTCGAGTAAACAAATTTTCCTAATCTTTCTGTTCAAGCGCCATCTAC” here?
Answer: 0.748 RPM ratio (pull-down/input)

Question: Which binding signal does the source give for “GATGATTGTTCTCCCAGCTGATGAATTCCGCTGTTCGAGTAAACAAATTTTCCTAATCTTTCTGTTCAAGCGCCATCTAC” here?
Answer: 1.28 RPM ratio (pull-down/input)

Question: “GATGATTGTTCTCCCAGCTGATGAATTGCCCGAGTCGAGTAAACAAATTTTCCTAATCTTTCTGTTCAAGCGCCATCTAC” was tested. Which binding signal did it give?
Answer: 0.303 RPM ratio (pull-down/input)

Question: For “GATGATTGTTCTCCCAGCTGATGAATTGTTTATCTCGAGTAAACAAATTTTCCTAATCTTTCTGTTCAAGCGCCATCTAC”, which binding signal is on record?
Answer: 6.57 RPM ratio (pull-down/input)

Question: For “GATGATTGTTCTCCCAGCTGATGAATTGTTGTTGTCGAGTAAACAAATTTTCCTAATCTTTCTGTTCAAGCGCCATCTAC”, which binding signal is on record?
Answer: 7.65 RPM ratio (pull-down/input)

Question: With “GATGATTGTTCTCCCAGCTGATGAATTATGGAAATCGAGTAAACAAATTTTCCTAATCTTTCTGTTCAAGCGCCATCTAC” as the sequence, how does the binding signal read?
Answer: 0.4 RPM ratio (pull-down/input)

Question: Which binding signal does the source give for “GATGATTGTTCTCCCAGCTGATGAATTTGTTTGGTCGAGTAAACAAATTTTCCTAATCTTTCTGTTCAAGCGCCATCTAC” here?
Answer: 7.49 RPM ratio (pull-down/input)
